Compound activity: PubChem, several laboratories
An excerpt weighted towards active compounds, which were near 1.4% of everything screened.
ZTA counter: ZTA (EBV) inhibition in EBNA-1 counter-screen. P03206. ZTA-DNA binding, fluorescence polarization. inhibition, % at 11 µM. 320,000 compounds, 0.15% hits. AID 2234; in the data active = inhibition above about 33%
Target sequence (P03206 whole entry, looked up): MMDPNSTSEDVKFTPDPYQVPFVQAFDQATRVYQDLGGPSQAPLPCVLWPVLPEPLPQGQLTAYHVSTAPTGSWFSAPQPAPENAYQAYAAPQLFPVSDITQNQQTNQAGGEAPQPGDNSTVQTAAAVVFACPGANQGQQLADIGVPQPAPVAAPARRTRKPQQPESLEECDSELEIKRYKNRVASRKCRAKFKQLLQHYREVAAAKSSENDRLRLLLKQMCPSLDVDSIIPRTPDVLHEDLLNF
LANA-H2A inh: blockers of LANA interaction with H2A/H2B – biochemical, FP readout, HTS, primary screen | Protein LANA1 (Human herpesvirus 8 type P (isolate GK18)), Q9QR71 | cell-free LANA-H2A/H2B peptide, fluorescence polarization | inhibition, % (no concentration beside the values) | 320,000 compounds, 0.6% hits; in the data active = inhibition mostly above about 10%, no sharp cut-off; inactive = mostly below about 6.7%
LYPLA1 counter: LYPLA1 inhibitors, primary screen, counter-screen for PME1 inhibitor project, biochemical, fluorescence polarization, FP-Rh probe ABPP; Acyl-protein thioesterase 1 (Homo sapiens), O75608; recombinant LYPLA1; inhibition, % at 5.9 µM; 320,000 compounds, 0.16% hits; AID 2174, 2009;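 active = inhibition above the mean of all tested compounds plus 3 SD, set per campaign, cut at about 14% in these data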;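 also: inhibitors block serine hydrolase probe labeling of LYPLA1 so polarization falls; 0% = enzyme with DMSO and 100% = wells lacking LYPLA1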
Target sequence (O75608 whole entry, looked up): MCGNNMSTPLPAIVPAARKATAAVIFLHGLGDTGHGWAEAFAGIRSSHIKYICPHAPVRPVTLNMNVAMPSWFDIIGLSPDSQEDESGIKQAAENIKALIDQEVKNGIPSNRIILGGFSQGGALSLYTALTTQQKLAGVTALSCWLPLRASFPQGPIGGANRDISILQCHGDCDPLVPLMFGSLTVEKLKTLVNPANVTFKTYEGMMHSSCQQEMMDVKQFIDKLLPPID
LYPLA2 inh: LYPLA2 inhibitors, primary screen, counter-screen for PME1 inhibitor project, biochemical, fluorescence polarization, FP-Rh probe ABPP; 320,000 compounds, 0.38% hits; recombinant LYPLA2; inhibition, % at 5.9 µM; Acyl-protein thioesterase 2 (Homo sapiens), O95372; AID 2177, 2009;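 active = inhibition above the screen-wide mean plus 3 SD, limit set per campaign, cut at about 26% in these data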;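 also: 0% = LYPLA2 with DMSO and 100% = wells lacking LYPLA2 enzyme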
EBNA-1 inhibitor: EBNA-1 DNA-binding inhibitors, primary screen, biochemical, fluorescence polarization | AID 1950, 2009 | inhibition, % at 14.8 µM | 300,000 compounds, 0.34% hits; in the data active = inhibition above about 28%
* = called active by the depositor; . = not tested or not shown; + = active, no number; ! = not active in a repeat.

SMILES | ZTA counter | LANA-H2A inh | LYPLA1 counter | LYPLA2 inh | EBNA-1 inhibitor
COc1ccc(CCNC(=O)CS(=O)Cc2nc(-c3ccccc3Cl)oc2C)cc1OC (stereo unspecified) | 1 | 17* | 3 | 5 | -4
O=C(Nc1cccnc1)c1sc(Nc2ccccc2)nc1-c1ccccc1 | 3 | 3 | 3 | 5 | 89*
COC(=O)c1c(NC(=O)C(=O)N2CCOCC2)sc2c1CCC2 | -3 | 13* | 2 | 12 | 1
O=C(N/N=C/c1ccco1)c1cc(=O)[nH]c2ccccc12 | 3 | 16* | -1 | -8 | -10
CCOC(=O)C1=C(COC(=O)c2ccco2)NC(=O)NC1CC (stereo unspecified) | 9 | -1 | 2 | 2 | .
Cn1ccnc1C(=O)C1CCCN(Cc2cn[nH]c2-c2ccc(-c3ccccc3)cc2)C1 (stereo unspecified) | 2 | 18* | -2 | -3 | -9
CC(=O)c1cccc(OCC(=O)N(C)CC(=O)Nc2ccc(F)cc2)c1 | -4 | 17* | -4 | 0 | 3
O=c1[nH]ncc(N2CCN(Cc3ccccc3)CC2)c1Cl | 3 | 0 | 3 | 2 | 3
CN(C)CCCNS(=O)(=O)c1ccc(N2CCN(Cc3ccc4c(c3)OCO4)CC2)c([N+](=O)[O-])c1 | 8 | 0 | -2 | -2 | 4
C=CCn1c(=S)[nH]c2ccccc2c1=O | -3 | 16* | 0 | -1 | 5
CSc1nnc(-c2cc3c(s2)-c2ccccc2CC3)o1 | -3 | 0 | -6 | -6 | 5
CC(C)(CNC(=O)CCNC(=O)c1ccc(Br)cc1)N1CCOCC1 | 7 | -5 | 2 | -2 | 0
CCCCN(CCO)c1ncnc2sc(-c3ccccc3)cc12 | -15 | 3 | 1 | 0 | 3
COc1ccc(OC)c(NC(=O)Cn2cccc2)c1 | -2 | 17* | 0 | 1 | 10
Cc1cccc(C(=O)OCC(=O)NCC2COc3ccccc3O2)c1 (stereo unspecified) | 5 | 3 | -1 | 0 | .
CN(CC(=O)Nc1ccccc1Br)C(=O)c1ccncc1 | 2 | 29* | 0 | -1 | -6
CC(C)C(NC(=O)c1c(F)cccc1F)C(=O)NCCc1ccc(S(N)(=O)=O)cc1 (stereo unspecified) | -2 | -2 | -4 | -3 | -6
Cc1ccc(S(=O)(=O)N2CCN(C(=O)CC(C)n3cncn3)CC2)cc1C (stereo unspecified) | -7 | 25* | -1 | -6 | 0
COc1ccc(OC)c(N(CC(=O)NCCc2ccc(OC)c(OC)c2)S(=O)(=O)c2ccccc2)c1 | 5 | 3 | -2 | 0 | 4
COc1cc2c(cc1OC)C(c1cccc(C)c1)CC(=O)N2 (stereo unspecified) | -6 | 47* | 1 | 2 | 5
COc1ccc(OCC(=O)Nc2ccc(NC(=O)c3cccs3)c(OC)c2)cc1 | 6 | -1 | -4 | 12 | -5
CCCCC(CC)COC(=O)CCCCC(=O)OCC(CC)CCCC (stereo unspecified) | -21 | 46* | 1 | -1 | .
Cc1ccc(N(CC2=NCCN2)c2cccc(O)c2)cc1 | 1 | 23*! | -2 | 1 | -4
O=C(Cc1ccccc1[N+](=O)[O-])NCCCN1CCOCC1 | 1 | + | -4 | -2 | 6
COc1ccc2nc(NC(=O)Cn3cnc4ccccc4c3=O)sc2c1 | -11 | 177* | -8 | -6 | 12
SMILES | ZTA counter | LANA-H2A inh | LYPLA1 counter | LYPLA2 inh | EBNA-1 inhibitor
CC1(C)OC(=O)N(NCc2ccccc2)C1(C)O (stereo unspecified) | -16 | -5 | -1 | 5 | -2
C=CCN(Cc1ccc(OC)c(OC)c1)C(=O)c1cc2cc(F)ccc2[nH]1 | -8 | -1 | -2 | -2 | 5
COc1ccc(OC)c(-n2c(Cn3c(-c4ccccn4)nc4ccccc43)n[nH]c2=S)c1 | -15 | 14* | -3 | 2 | -7
O=C(Nc1cccc(NC(=O)c2ccccc2Cl)c1)c1ccc(F)cc1 | -8 | -2 | -6 | -1 | 3
Cc1nn(CC(=O)NC(=O)c2ccccc2)c(C)c1[N+](=O)[O-] | -14 | -4 | -2 | -3 | .
COc1cc(Cl)ccc1OCc1cc(C(=O)NC2CCc3ccccc32)no1 (stereo unspecified) | 4 | 29* | -2 | -2 | 3
CCOc1ccc(C(=O)Nc2ccc(S(=O)(=O)N3CCN(C)CC3)cc2)cc1 | -8 | 15* | 1 | 2 | -5
CCN1CCN(C(=O)CNC(=O)c2nn(-c3ccc(OC)cc3)c(=O)c3ccccc23)CC1 | 11 | 6 | -1 | 4 | 13
O=C(C1CC(=O)N(c2ccc(Cl)cc2)C1)N1CCOCC1 (stereo unspecified) | -1 | 28* | -1 | 0 | -8
C=CCn1c(SCC)nc(O)cc1=O | -15 | -8 | 3 | 2 | -8
NC(=O)c1nn(CC(=O)Nc2cccc(S(=O)(=O)N3CCCCCC3)c2)c(=O)c2ccccc12 | -12 | + | -6 | 7 | .
CC(C)CC(=O)Nc1ccnn1C1CCN(C(=O)c2ccc(Cl)cc2F)CC1 | 17 | -3 | 1 | 3 | 8
CCOC(=O)/C=c1\s/c(=C\c2ccc(C)cc2)c(=O)n1CC(=O)NCc1ccco1 | 11 | 4 | -2 | -5 | 45*
O=C(Nc1ccc(F)cc1)/C(=C1/CCCCCN1)[N+](=O)[O-] | -12 | -3 | 1 | 9 | -8
Oc1cccc2ccc(/C=C/c3cccs3)nc12 | -2 | 13* | 4 | 0 | 1
Cc1ccccc1NC1=C/C(=N\S(=O)(=O)c2cccs2)c2ccccc2C1=O | 15 | 1 | 5 | 19 | 8
CC(=O)C1=C(O)C(=O)N(c2ccc(C(=O)O)cc2)C1c1ccc([N+](=O)[O-])cc1 (stereo unspecified) | -10 | 13* | -1 | -5 | -5
Cc1ccc(NC(=O)CS(=O)(=O)c2cn(CC(=O)N3CCOCC3)c3ccccc23)cc1 | -27 | 18* | 1 | 0 | 6
